Screens deposited in PubChem BioAssay by several laboratories.
Shown are actives, neighbours in structure and some others; about 1.2% of the full set was active somewhere.
SUMO HTRF inh: inhibitors of human SUMOylation (UBC9); 290,000 compounds, 0.36% hits; inhibition, % at 35 µM; HTRF SUMOylation assay, SAE1/SAE2 + UBC9, in vitro; in the data active means inhibition above about 50%, passing the limit was not always enough
p97 ATPase inh: blocks human p97 ATPase activity; recombinant p97 ATPase, Kinase-Glo ATP luminescence, 3 h; inhibition, % at 8 µM; AID 1481; P55072; 220,000 compounds, 0.42% hits; in the data active means inhibition above about 15%;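 further: 0% = DMSO vehicle and 100% = wells lacking enzyme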
PKD1 inh: PKD1 (human) kinase inhibition. 200,000 compounds, 0.056% hits. Q15139. AID 797. inhibition, % (concentration not given with the values). PKD1 kinase fluorescence polarization assay; in the data active means inhibition above about 50%
Target sequence (Q15139 whole entry, looked up): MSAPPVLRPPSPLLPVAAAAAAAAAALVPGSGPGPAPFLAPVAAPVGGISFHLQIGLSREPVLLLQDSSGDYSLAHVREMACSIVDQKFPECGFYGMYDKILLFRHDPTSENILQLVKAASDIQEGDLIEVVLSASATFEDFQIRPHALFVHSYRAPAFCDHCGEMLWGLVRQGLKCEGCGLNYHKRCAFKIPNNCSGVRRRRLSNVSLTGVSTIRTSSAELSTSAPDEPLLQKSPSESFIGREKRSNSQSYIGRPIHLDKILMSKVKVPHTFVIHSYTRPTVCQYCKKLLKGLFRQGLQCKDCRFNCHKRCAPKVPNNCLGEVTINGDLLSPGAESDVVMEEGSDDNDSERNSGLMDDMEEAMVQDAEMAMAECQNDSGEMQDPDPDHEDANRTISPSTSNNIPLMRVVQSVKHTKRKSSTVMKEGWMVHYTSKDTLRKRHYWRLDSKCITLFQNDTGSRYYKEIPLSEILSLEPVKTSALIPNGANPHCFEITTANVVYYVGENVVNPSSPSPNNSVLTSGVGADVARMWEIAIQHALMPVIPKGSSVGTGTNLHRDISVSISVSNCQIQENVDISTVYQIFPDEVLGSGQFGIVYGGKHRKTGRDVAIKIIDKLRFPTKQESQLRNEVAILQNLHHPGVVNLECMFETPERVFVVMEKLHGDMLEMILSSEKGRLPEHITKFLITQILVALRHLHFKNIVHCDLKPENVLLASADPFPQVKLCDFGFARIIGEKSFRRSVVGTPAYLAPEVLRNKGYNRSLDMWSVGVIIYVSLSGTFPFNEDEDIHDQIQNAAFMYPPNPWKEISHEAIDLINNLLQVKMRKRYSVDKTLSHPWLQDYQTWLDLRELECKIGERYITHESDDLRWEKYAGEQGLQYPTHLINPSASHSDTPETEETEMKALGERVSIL
Furin inhibitor: blocks human furin protease activity | inhibition, % at 20 µM or 30 µM | 220,000 compounds, 0.061% hits | purified furin, fluorogenic substrate cleavage | P09958; in the data active means inhibition above about 25%
FAS TE block: FAS thioesterase (human) inhibition. P49327. recombinant FAS-TE, OMFH fluorogenic substrate, fluorescence endpoint. inhibition, % at 15 µM. 360,000 compounds, 0.67% hits;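 active means compounds whose normalised, plate-corrected inhibition of enzyme fluorescence in the single-dose primary screen is 50% or more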;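 further: 0% = DMSO with enzyme and 100% = substrate without enzyme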
DTT redox prof: compounds producing H2O2 with reducing agent – biochemical, NIH compound library profiling, artefact control for MLSCN library redox annotation, primary screen | AID 878 | DTT-dependent redox cycling H2O2, phenol red/HRP absorbance; 100% = 100 µM peroxide control, 0% = buffer | activation, % at 10 µM | 200,000 compounds, 0.03% hits;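 active means activation of at least 50% relative to the plate's high and low controls in the primary single-dose screen; inactive means activation below 50%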;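 further: compound incubated with DTT at 0.8 mM final as the reducing agent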
FAS-TE conf: confirmation of human fatty acid synthase thioesterase inhibitors | recombinant FAS-TE, OMFH fluorogenic substrate, fluorescence | inhibition, % at 15 µM | 2,300 compounds, 45% hits | shares compounds with FAS TE block;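 active means compounds inhibiting the enzyme by at least 50% at 15 µM in any one of the replicates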;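 further: 0% = enzyme with DMSO only and 100% = wells lacking enzyme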
Numbers without * were called inactive; . = not tested or not shown.

SMILES	SUMO HTRF inh	p97 ATPase inh	PKD1 inh	Furin inhibitor	FAS TE block	DTT redox prof	FAS-TE conf
COc1cc2c(cc1NC(=O)/C=C/c1ccc([N+](=O)[O-])cc1)oc1ccccc12	-2	7	-1	-4	-6	1	.
CCCCCc1ccnc(CC(=O)c2ccc(OC)cc2)c1	.	.	.	.	-4	.	.
C=CCC[C@@H](CCCCC)OC(=O)/C=C/[C@H](O)[C@@H](O)C[C@H](O)CC=C	.	.	.	.	4	.	.
CC(=O)Nc1ccc(NC(=O)CSc2nc(=O)n(Cc3cccnc3)c3c2CCC3)cc1	.	.	.	.	-8	.	.
COc1ccc(CCNC(=O)C2=CCN(S(=O)(=O)c3ccc(F)cc3)CC2)cc1OC	10	.	.	.	0	.	.
CCCCc1ccc(NC(=S)N2CCN(C(=O)c3ccco3)CC2)cc1	-17	.	.	.	5	.	.
CN(C(=O)COC(=O)c1c2c(nc3ccccc13)/C(=C/c1cccc([N+](=O)[O-])c1)CCC2)C1CCS(=O)(=O)C1 (configuration not stated)	-13	9	10	-18	67*	0	14
Cc1cc(Cl)ccc1OC(C)C(=O)Nc1ccc([N+](=O)[O-])cn1 (configuration not stated)	-1	1	-8	-3	52*	0	22
C[C@@H]1CN([C@@H](C)CO)C(=O)c2cc(NC(=O)C3CCCCC3)ccc2O[C@@H](C)CCCCO[C@H]1CN(C)S(=O)(=O)c1ccc(Cl)cc1	.	.	.	.	81*	.	8
Cc1ccc2cc3cc(C(=O)NC4CCCCC4)oc3nc2c1	26	.	.	.	10	.	.
CCC(=Cc1ccccc1OC)c1ccncc1	.	.	.	.	0	.	.
O=C(CSc1nc2ccccc2c(=O)n1-c1ccccc1Cl)Nc1cccc(S(=O)(=O)N2CCOCC2)c1	-8	10	-10	-22	95*	0	26
COc1ccccc1[C@@H]1C(c2ccccc2)=NN(c2ccc(Br)cc2)[C@H]1C(=O)N1CCOC1=O	.	.	.	.	74*	.	13
O=C(Cc1ccccc1)NC1CCN(C(=O)c2ccc([N+](=O)[O-])cc2)CC1	-7	.	.	.	-2	.	.
CCCCN1CC(N(C)CCN(C)C)CS1(=O)=O (configuration not stated)	.	.	.	.	-6	.	.
COc1cccc(OC)c1C(=O)Nc1ccc(S(=O)(=O)N2CCCCC2)cc1	-2	.	.	.	-4	.	.
CCN(CC)C(=O)C1CCCN(c2ccc([N+](=O)[O-])cc2/C=N/NC(=O)c2cccc(O)c2)C1 (configuration not stated)	18	-1	5	7	66*	0	68*
O=C(CCN1C(=O)/C(=C\c2ccccc2Cl)SC1=S)Nc1cccnc1	-5	.	.	.	57*	.	54*
O=C(CSc1nnc(-c2c[nH]c3ccccc23)o1)N1c2ccccc2CCc2ccccc21	5	-1	-7	-12	55*	0	11
O=[N+]([O-])c1cccc(NC(=S)NCCc2ccccc2)c1	5	5	-6	-15	65*	1	57*
Cc1ccc(N2C(=O)N3[C@H](c4ccc(Cl)cc4)[C@@H]4C(=O)N(C5CCCCC5)C(=O)[C@@H]4[C@]3(Cc3ccccc3)C2=O)cc1	-10	.	.	.	93*	.	37
O=C(CNC(=O)c1ccccc1)N/N=C/c1cc(Br)ccc1O	9	8	5	-25	54*	0	44*
COC(=O)[C@@]12CCCCN1[C@H](c1ccc(-c3ccc(Cl)c(Cl)c3)c(OC)c1)[C@H]1C(=O)N(C)C(=O)[C@H]12	.	.	.	.	60*	.	17
O=C1[C@H]2[C@@H](c3ccc(F)cc3)N3C(=O)N(c4cccc(F)c4)C(=O)[C@@]3(Cc3ccc(Cl)cc3)[C@H]2C(=O)N1C1CCCCC1	.	.	.	.	71*	.	28
Cc1ccccc1CNC(=O)c1ccc(Cl)c([N+](=O)[O-])c1	-30	-1	-5	-1	34	1	.
SMILES	SUMO HTRF inh	p97 ATPase inh	PKD1 inh	Furin inhibitor	FAS TE block	DTT redox prof	FAS-TE conf
CCC(=O)OCCNc1cc(Sc2nccn2C)c2nonc2c1[N+](=O)[O-]	53	6	-16	3	48	1	.
CS(=O)(=O)N(CC(=O)N1CCc2ccccc2C1)c1ccc(Cl)cc1F	-5	.	.	.	1	.	.
CCCOc1ccc(N2C(=O)CC(SC(=N)N3N=C(c4ccccc4)CC3c3ccccc3)C2=O)cc1 (configuration not stated)	-5	0	4	-13	69*	0	15
Cc1ccc(NC(=O)CCCc2ccccc2)c([N+](=O)[O-])c1	-3	.	.	.	22	.	.
COc1cc(OC)c2ccc(=O)oc2c1C(CC(=O)N1CCN(c2ccccc2)CC1)c1ccc2c(c1)OCO2 (configuration not stated)	7	.	.	-7	51*	.	25
COc1ccc([C@@H]2[C@@H]3C(=O)N(C(C)(C)C)C(=O)[C@@H]3[C@]3(Cc4ccc(Cl)cc4)C(=O)N(c4ccc(C)cc4)C(=O)N23)cc1	.	.	.	.	92*	.	39
CCOc1ccc(NS(=O)(=O)c2ccc(C(=O)N3CCC3)cc2)cc1	-23	.	.	.	-4	.	.
CCCCCc1nc2sc3c(c2c(=O)n1NC(=O)c1ccc([N+](=O)[O-])cc1)CC(C)(C)OC3	4	1	1	-27	78*	0	63*
COc1ccccc1-c1sc2ccccc2c1-c1cnc(N2CCOCC2)nc1	.	.	.	.	17	.	.
O=C1OCCN1C(=O)[C@H]1[C@H](c2ccc([N+](=O)[O-])cc2)C(c2cccc(Cl)c2)=NN1c1ccc(Br)cc1	.	.	.	.	87*	.	6
Cc1ccc(/C=C/C(=O)OCC(=O)NC(=O)NCc2ccco2)cc1	.	.	.	.	-3	.	.
CCOc1ccc(-c2noc([C@@H]3O[C@H](CO)[C@@H](O)[C@H]3O)n2)cc1	.	.	.	.	-7	.	.
COC(=O)c1ccc(/C=C/C(=O)OCC(=O)Nc2cc(C)on2)cc1	.	.	.	.	-4	.	.
O=C(Cn1cnc([N+](=O)[O-])n1)N/N=C/c1cc(Cl)ccc1O	-6	5	7	-11	79*	-2	88*
COc1ccccc1NS(=O)(=O)c1cc(NC(=O)c2sccc2C)ccc1N1CCOCC1	-30	8	.	-26	30	.	.
CN(C)c1ccc(/C=C(\C#N)C(=O)NCc2ccco2)cc1	22	1	-4	-5	.	1	.
CC(C)CC(=O)Nc1nc(-c2ccc(S(=O)(=O)N3CCOCC3)cc2)cs1	11	.	.	.	52*	.	20
Cc1cc(C)cc(Nc2cc(=O)n(C3CCCCC3)c(=O)[nH]2)c1	24	4	1	-24	10	2	.
